According to PubChem BioAssay (NCI):
The panel holds about 79,000 compounds, 15% with a hit somewhere; the sample as a whole holds those more often. Cut-off read from the data, not from the text of the source: active = growth inhibition above about 70%; inactive = the rest.

Columns and labels:
[1] = NCI Yeast Anticancer Drug Screen. Data for the rad50 strain (AID 155);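 note: 0% = growth of vehicle-only cultures of the same strain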; conditions: S. cerevisiae rad50 strain growth inhibition; at 50.0 µM; hits give high values
Outline: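 Cells are treated with compound, grown, and their growth is then scored against vehicle-only cultures of the same repair-deficient yeast strain.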

[2] = NCI Yeast Anticancer Drug Screen. Data for the mec2-1 strain (AID 157); conditions: S. cerevisiae mec2-1 strain, at 50.0 µM, hits give high values
Outline: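 Mutant yeast (mec2-1) grown with compound; growth inhibition relative to vehicle control reported.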

[3] = NCI Yeast Anticancer Drug Screen. Data for the sgs1 mgt1 strain (AID 161);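 note: 0% = growth of cultures given vehicle only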; conditions: S. cerevisiae sgs1 mgt1 strain, at 50.0 µM, hits give high values
Outline: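 Compounds are added to genetically altered yeast, and growth is compared with cultures given vehicle alone to give percent inhibition.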

[4] = NCI Yeast Anticancer Drug Screen. Data for the cln2 rad14 strain (AID 165);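 note: 0% = growth equal to vehicle treated cultures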; conditions: S. cerevisiae cln2 rad14 strain, at 50.0 µM, hits give high values
Outline: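 Readout is yeast growth inhibition versus vehicle-treated controls, using a strain with cln2 and rad14 alterations exposed to compound.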

[5] = NCI Yeast Anticancer Drug Screen. Data for the bub3 strain (AID 167); conditions: S. cerevisiae bub3 mutant strain, at 50.0 µM, hits give high values
Outline: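 Part of a panel of yeast mutants defective in DNA damage repair or cell cycle regulation. Each strain is grown with compound, and inhibition is calculated relative to solvent-treated cultures.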

[6] = NCI Yeast Anticancer Drug Screen. Data for the mlh1 rad18 strain (AID 175); conditions: S. cerevisiae mlh1 rad18 strain growth inhibition; at 50.0 µM; hits give high values
Outline: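 Genetically defined yeast (DNA repair-deficient) exposed to compounds; growth inhibition determined relative to vehicle.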

Measured: growth inhibition

CNC(=O)N(C)C(C)=O
inactive: [1] -6.15% | [2] -1.25% | [3] 0% | [4] -3.25% | [5] -5.15% | [6] 4.9%

O=C1COC(C(O)(c2ccccc2)c2ccccc2)C(=O)N1 (stereo not given)
inactive: [1] -5.35% | [2] -18.9% | [3] -1.3% | [4] -65% | [5] -21.4% | [6] 6.25%

CC(C)=CCC(C)C
inactive: [1] -12.1% | [2] 3.85% | [3] 6.85% | [4] 7.9% | [5] -12.6% | [6] -3.85%

COc1nc2[nH]ccc2c(=O)[nH]1
inactive: [1] -23.8% | [2] -25.2% | [3] -31.8% | [4] 3.15% | [5] -11.3% | [6] -11.1%

O=C(O)C(O)c1ccc(Cl)c(Cl)c1 (stereo not given)
inactive: [1] 29.4% | [2] -24.3% | [3] 7.2% | [4] -13.3% | [5] 15.8% | [6] 11.1%

CC/C(C)=N/NC(=O)c1ccc([N+](=O)[O-])cc1
inactive: [1] 22.7% | [2] 12% | [3] 20.8% | [4] 8.6% | [5] 0.95% | [6] 16.6%

CCCC(C)C(=O)O (stereo not given)
inactive: [1] 23.1% | [2] -1.95% | [3] 4% | [4] 23.1% | [5] 28.8% | [6] 19.9%

C=C1C(=O)OC2CC(C)C3CC(OCCCl)OC(OCCCl)C3(C)CC12 (stereo not given)
inactive: [1] 13.8% | [2] 7.65% | [3] -3.05% | [4] 7.25% | [5] 5.65% | [6] -6.2%

CCCC(/C=N/Nc1ccc([N+](=O)[O-])cc1[N+](=O)[O-])=C\c1ccccc1
inactive: [1] -12.1% | [2] -29.2% | [3] 10.6% | [4] -22.9% | [5] 27.1% | [6] -50%

c1ccc2cc3c(cc2c1)Cn1c-3nc2ccccc21
inactive: [1] 19.4% | [2] -8.7% | [3] 13.2% | [4] 6.55% | [5] 11.4% | [6] 27.8%

CC(CS)CS
inactive: [1] 6.85% | [2] -0.5% | [3] 6.95% | [4] -8.75% | [5] -0.8% | [6] 37%

COc1cc2c3c(c1OC)-c1cc4c(cc1CC3(C#N)N(C(=O)c1ccccc1)CC2)OCO4 (stereo not given)
inactive: [1] 3.5% | [2] 8.05% | [3] -29.2% | [4] -5.35% | [5] 15.1% | [6] 26.1%

O=C(c1ccccc1)C(CBr)C(Br)c1ccccc1 (stereo not given)
inactive: [1] -17.4% | [2] 24.7% | [3] 10.1% | [4] -24.8% | [5] 16.9% | [6] 1.75%

CC1CC(C)(C)C(C[NH-])C1[NH-].[Cl][Pt+2][Cl] (stereo not given)
inactive: [1] 23.8% | [2] 20.5% | [3] 34.3% | [4] 24.1% | [5] 28.9% | [6] 28.1%

C1=C(c2ccccc2)CC(c2ccc(-c3ccccc3)cc2)=C1
inactive: [1] 6.9% | [2] 1.15% | [3] 1.55% | [4] -27.6% | [5] -10.2% | [6] 16.4%

COc1cccc(/C=C/C(=O)c2sc(C(N)=S)nc2C)c1O
inactive: [1] 14.2% | [2] 1.7% | [3] 5.2% | [4] 25.9% | [5] -3.75% | [6] 7.6%

Cc1ccc2nc(-c3ccc(N=NNc4ccc(-c5nc6ccc(C)c(S(=O)(=O)O)c6s5)cc4)cc3)sc2c1S(=O)(=O)O
inactive: [1] 23.5% | [2] 6.85% | [3] -9.7% | [4] 18.2% | [5] 12.3% | [6] 18.6%

CCOC(=O)NN1C(=O)C(=P(c2ccccc2)(c2ccccc2)c2ccccc2)C(C(=O)OC)=C1C
inactive: [1] -4.05% | [2] 4.45% | [3] -6.75% | [4] 11.8% | [5] -6.65% | [6] -4.85%

Cc1ccc(S(=O)(=O)N2CCC2c2ccccc2)cc1 (stereo not given)
inactive: [1] 4.55% | [2] -3.8% | [3] -17.9% | [4] -3.85% | [5] -17.9% | [6] -24.9%

O=C1C(O)C(c2ccccc2)c2ccccc2N1c1ccccc1 (stereo not given)
inactive: [1] 2.2% | [2] 5.35% | [3] 1.8% | [4] -5.9% | [5] -9.75% | [6] 15.1%

Oc1ccc(O)c(CCCc2cc(O)ccc2O)c1
inactive: [1] 13.3% | [2] 7.8% | [3] -2.25% | [4] 0.5% | [5] 6.95% | [6] 49.5%

O=C1CN(c2ccccc2)C(=O)CN1/N=C/c1ccc[nH]1
inactive: [1] -27.4% | [2] -7.55% | [3] -4.9% | [4] -21.4% | [5] -7.7% | [6] -13.4%

O=C1OC(c2ccc(Cl)c3ccccc23)c2ccccc21 (stereo not given)
inactive: [1] 58.6% | [2] 19.2% | [3] 34.4% | [4] 28.6% | [5] 12.8% | [6] 43.3%

CCOC(=O)NC(=O)c1cn(CCSCCOC(=O)NCCCCCCNC(=O)OCCSCCn2cc(C(=O)NC(=O)OCC)c(=O)[nH]c2=O)c(=O)[nH]c1=O
inactive: [1] 28.7% | [2] 20.6% | [3] 11.9% | [4] 12.9% | [5] -51.2% | [6] 23.2%

C=CCOC(=O)C(C)OC(=O)OCC (stereo not given)
inactive: [1] 9.2% | [2] 10.7% | [3] 6.85% | [4] 8.1% | [5] -2.1% | [6] 7.15%

O=S(=O)(O)c1cc(N=Nc2cc(S(=O)(=O)O)c3cccnc3c2O)ccc1/C=C/c1ccc(N=Nc2cc(S(=O)(=O)O)c3cccnc3c2O)cc1S(=O)(=O)O.[Na+].[Zn+2]
inactive: [1] -15.2% | [2] -8.65% | [3] -9.85% | [4] -75.6% | [5] -44% | [6] -86.7%

CC(C)/C(=N\N=C(\c1ccccc1)C(C)C)c1ccccc1
inactive: [1] -2.6% | [2] 25.5% | [3] 3% | [4] -7.7% | [5] 16.3% | [6] 18.1%

O=C(NC1CCCCC1)/C(=C\c1ccc(/C=C(/NC(=O)c2ccccc2)C(=O)NC2CCCCC2)cc1)NC(=O)c1ccccc1
inactive: [1] -9.95% | [2] -26.9% | [3] 9.5% | [4] -34.5% | [5] -22.6% | [6] -20.8%

CC(=O)NC(Cc1cccc2ccccc12)C(=O)O (stereo not given)
inactive: [1] 0.55% | [2] -6.15% | [3] -0.05% | [4] -2% | [5] 2.6% | [6] -6.45%

Fc1c(F)c(F)c(SN=S=Nc2ccccc2)c(F)c1F
inactive: [1] 13.4% | [2] 12.1% | [3] 13.3% | [4] -1.35% | [5] 15.1% | [6] 26.9%

O=C(NCCCl)Oc1ccccc1
inactive: [1] 6.85% | [2] -15.5% | [3] -7.95% | [4] -0.1% | [5] -4.9% | [6] -9.1%

CCOC(=O)C(C#N)C1CCCC(C)CC1 (stereo not given)
inactive: [1] 13% | [2] 6.5% | [3] 3.5% | [4] 2.65% | [5] 34.1% | [6] 7.55%

S=C(Nc1ccccc1)c1ccccc1
inactive: [1] -23.2% | [2] -16.5% | [3] -5.25% | [4] -29.3% | [5] -5.1% | [6] 16.1%

CC(=O)Nc1ccc2c(c1)C(=O)c1cc(Cl)ccc1-2
inactive: [1] 0.25% | [2] -6.05% | [3] 5.75% | [4] -28.1% | [5] -2.05% | [6] -9.35%

CCN(C(=O)/C=C/c1ccccc1)C1CCCCC1
inactive: [1] 17.2% | [2] 27.9% | [3] 53.2% | [4] 47.2% | [5] 35.5% | [6] 48.5%

CC1c2nc(N)nc(N)c2CN1C(=O)c1ccccc1 (stereo not given)
inactive: [1] 3.25% | [2] -5.7% | [3] -18.9% | [4] -13.6% | [5] -8.85% | [6] -0.85%

O=C(O)c1cccnc1Cl
inactive: [1] 10.2% | [2] -3.5% | [3] -9.9% | [4] 14.4% | [5] 4.15% | [6] -4.45%

COC(=O)c1cc(CC2Cc3cc4c(cc3C2)CCC4)cc2c1CCC2
inactive: [1] -16.7% | [2] -8.85% | [3] -29.1% | [4] 15.3% | [5] 0.7% | [6] -1.25%

Cc1cc(=O)c(O)c(C)o1
inactive: [1] -1.4% | [2] -2.9% | [3] -3.4% | [4] 2.5% | [5] -0.05% | [6] -1.7%

O=S1(=O)CCCC1C(O)c1ccccc1 (stereo not given)
inactive: [1] 13.8% | [2] -5.75% | [3] -8.85% | [4] -60.2% | [5] 1.55% | [6] -15.1%

Cc1cc(Br)c[nH]c1=O
inactive: [1] -4.75% | [2] -7.7% | [3] -3.65% | [4] -20.2% | [5] -29.1% | [6] 5.05%

O=C1OI(=O)(O)c2ccccc21 (stereo not given)
inactive: [1] -4.35% | [2] -5.95% | [3] -7.5% | [4] -36.6% | [5] 5.2% | [6] 2.5%

Nc1ccn(C2OC(COC(=O)C34CC5CC(CC(C5)C3)C4)C(O)C2O)c(=O)n1 (stereo not given)
inactive: [1] -14.5% | [2] 0.4% | [3] -35.5% | [4] -2.4% | [5] -31.2% | [6] 6.3%

CCCCCC(Oc1ccc(Cl)cc1)C(=O)OCC (stereo not given)
inactive: [1] 22.8% | [2] 9.1% | [3] 14.9% | [4] 1.45% | [5] 15% | [6] 17.2%

CC(=O)NC1C(OCC(=O)NCCNc2ccc([N+](=O)[O-])c3[nH]c4ccccc4c(=O)c23)C(O)C(CO)OC1(C)OCc1ccccc1 (stereo not given)
inactive: [1] -3.9% | [2] -39.9% | [3] -25.6% | [4] 8.65% | [5] -18.4% | [6] -3.4%
